PubChem BioAssay (Tox21)
Records with an inconclusive call do not appear. Activity calls are given as the source filed them. Unless noted, calls come from the whole dose curve; as a rule, active = well fitted curve in the direction sought with a large enough effect in the repeat runs; inconclusive = weak or mixed curves; inactive = no such curve, though single readings can be large; an effect the other way counts as inactive or inconclusive.

Columns and labels:
[1] = qHTS assay to identify small molecule agonists of the peroxisome proliferator-activated receptor delta (PPARd) signaling pathway - cell viability counter screen (AID 743211); note: nearly all actives have a fitted effect of over 55% in size
In short: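 In the same wells used for beta-lactamase reporter measurement, cytotoxicity is scored by CellTiter-Glo. HEK293H PPARd-bla cells receive compound for 17 h at 37C following a 5 h settling period.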

[2] = qHTS assay to identify small molecule antagonists of the peroxisome proliferator-activated receptor delta (PPARd) signaling pathway - cell viability counter screen (AID 743213); note: nearly all actives have a fitted effect of over 50% in size
In short: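 PPARd-bla HEK293H cells were treated with compounds plus agonist L165041 (300 nM final) for 17 h at 37 C. Viability was then read in the same wells by CellTiter-Glo luminescence after 30 min at room temperature.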

[3] = qHTS assay to identify small molecule agonists of the farnesoid-X-receptor (FXR) signaling pathway - cell viability counter screen (AID 743218); note: nearly all actives have a fitted effect of over 45% in size
In short: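 Quantitative HTS counter screen measuring ATP-based viability via CellTiter-Glo luminescence in HEK 293T cells carrying a UAS-driven beta-lactamase reporter, after 16 h compound exposure at 37 C.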

[4] = qHTS assay to identify small molecule antagonists of the farnesoid-X-receptor (FXR) signaling pathway - cell viability counter screen (AID 743221; active = well fitted cell-killing curve with a large enough effect in the repeat runs, not every such curve was filed as active; note: nearly all actives have a fitted effect of over 50% in size)
In short: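 Here viability was scored by luminescence after CellTiter-Glo addition to wells already read for beta-lactamase. Prior treatment: compound plus CDCA (50 uM final), 16 h, 37 C, HEK 293T FXR-bla cells.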

[5] = qHTS assay to identify small molecule agonists of the vitamin D receptor (VDR) signaling pathway - cell viability counter screen (AID 743224); note: series mostly up to about 63 µM; nearly all actives have a fitted effect of over 50% in size
In short: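 CellTiter-Glo viability readout on VDR-bla cells, measured after 16 h of compound treatment at 37C in the same wells.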

[6] = qHTS assay to identify small molecule antagonists of the vitamin D receptor (VDR) signaling pathway - cell viability counter screen (AID 743225); note: nearly all actives have a fitted effect of over 50% in size
In short: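 Compounds were pinned onto VDR-bla HEK 293T cells together with 1-alpha,25-dihydroxyvitamin D3 at 3 nM final. After 16 h at 37C and 5% CO2 plus the reporter readout, cell viability was measured by CellTiter-Glo luminescence (30 min, room temperature).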

[7] = qHTS assay to identify small molecule agonists of the NFkB signaling pathway (AID 1159509; active = well fitted curve in the direction sought with a large enough effect in the signal ratio in the repeat runs, not every such curve was filed as active; the % refers to the signal ratio; note: series mostly up to about 61 µM)
In short: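 Beta-lactamase reporter assay run in quantitative high-throughput format on an NF-kB-responsive ME-180 line, with 5 hr compound treatment and a FRET-based blue/green fluorescence readout.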

[8] = qHTS assay to identify small molecule agonists of the NFkB signaling pathway - cell viability counter screen (AID 1159515; calls by dose curve; note: series mostly up to about 61 µM; nearly all actives have a fitted effect of over 55% in size)
In short: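 Tox21 library compounds were tested for cytotoxicity against NFkB-bla ME-180 cells during a 5 hr exposure at 37 C. CellTiter-Glo luminescence served as the viability read-out.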

[9] = qHTS assay to identify small molecule agonists of the endoplasmic reticulum stress response signaling pathway (AID 1159516; active = well fitted activation curve with a large enough effect in the signal ratio in the repeat runs, not every such curve was filed as active; the % refers to the signal ratio)
In short: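 Fluorescence at 460 and 530 nm (405 nm excitation) reports beta-lactamase from an ER stress response element in HeLa cells treated 5 hr at 37 C.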

[10] = qHTS assay to identify small molecule agonists of the endoplasmic reticulum stress response signaling pathway - cell viability counter screen (AID 1159517; calls by dose curve)
In short: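 After overnight attachment, ESRE-bla HeLa cells were treated with Tox21 library compounds for 5 hr. CellTiter-Glo luminescence, read 30 min post-addition at room temperature, reported viability.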

[11] = qHTS assay to identify small molecule antagonists of the retinoid-related orphan receptor gamma (ROR-gamma) signaling pathway - cell viability counter screen (AID 1159520); note: nearly all actives have a fitted effect of over 50% in size
In short: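 Cytotoxicity was read from cellular ATP (CellTiter-Glo luminescence) after 16 hr at 37 C with 1 uM doxycycline induction. The inducer was added 2 hr after compound transfer to Tet-on ROR gamma CHO cells.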

[12] = biological target: Nuclear receptor ROR-gamma (Homo sapiens) (UniProt P51449); assay: qHTS assay to identify small molecule antagonists of the retinoid-related orphan receptor gamma (ROR-gamma) signaling pathway (AID 1159521)
In short: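 Test compounds were applied to Tet-on RORγ CHO cells 2 h ahead of doxycycline hyclate (1 uM final). Luciferase reporter activity was quantified by luminescence after 16 h at 37 C and 5% CO2.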

[13] = qHTS assay to identify small molecule agonists of the AP-1 signaling pathway - cell viability counter screen (AID 1159525; calls by dose curve; note: nearly all actives have a fitted effect of over 55% in size)
In short: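 Intracellular ATP by Cell Titer Glo luminescence (30 min, RT) in the same ME-180 AP-1-bla wells after the 5 h compound exposure at 37 °C. Normalised to tetra n-octyl ammonium bromide and DMSO controls.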

[14] = qHTS assay to identify small molecule agonists of the AP-1 signaling pathway (AID 1159526; calls by dose curve)
[15] = biological target: Peroxisome proliferator-activated receptor delta (Homo sapiens) (UniProt Q03181); assay: qHTS assay to identify small molecule agonists of the peroxisome proliferator-activated receptor delta (PPARd) signaling pathway (AID 743212; calls by dose curve;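 note: HEK293H cells with PPARd UAS beta-lactamase reporter GeneBLAzer system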)
Sequence of Peroxisome proliferator-activated receptor delta (Homo sapiens) (Q03181 whole entry, looked up): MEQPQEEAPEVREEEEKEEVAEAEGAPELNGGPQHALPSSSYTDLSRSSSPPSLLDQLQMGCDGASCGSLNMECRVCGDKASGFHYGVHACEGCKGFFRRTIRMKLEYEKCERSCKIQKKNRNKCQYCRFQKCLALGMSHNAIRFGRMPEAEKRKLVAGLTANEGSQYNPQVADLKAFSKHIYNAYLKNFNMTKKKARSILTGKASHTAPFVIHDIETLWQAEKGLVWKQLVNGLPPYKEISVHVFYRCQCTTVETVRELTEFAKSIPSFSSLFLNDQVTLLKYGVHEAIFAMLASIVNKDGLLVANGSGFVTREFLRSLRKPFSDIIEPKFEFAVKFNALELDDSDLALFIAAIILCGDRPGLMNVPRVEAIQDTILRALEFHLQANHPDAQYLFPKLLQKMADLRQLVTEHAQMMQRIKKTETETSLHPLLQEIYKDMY
In short: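 Steps: seed PPARd-bla HEK293H cells; incubate 5 h, 37 C, 5% CO2; add compounds in DMSO; incubate, 37 C; add LiveBLAzer B/G FRET substrate; hold 2 h at room temperature; measure fluorescence.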

[16] = biological target: Peroxisome proliferator-activated receptor delta (Homo sapiens) (UniProt Q03181); assay: qHTS assay to identify small molecule antagonists of the peroxisome proliferator-activated receptor delta (PPARd) signaling pathway (AID 743215; active = well fitted inhibition curve with a large enough effect in the signal ratio in the repeat runs, not every such curve was filed as active; the % refers to the signal ratio;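 note: cells stimulated with agonist L165041 at 300 nM final during compound exposure; series mostly up to about 62 µM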)
In short: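 Here, a reporter line (HEK293H, beta-lactamase under a UAS) measures PPARd signaling. Compounds are tested against agonist L165041 at 300 nM final concentration over 17 h at 37 C, with fluorescence read after substrate.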

[17] = biological target: Vitamin D3 receptor (Homo sapiens) (UniProt P11473); assay: qHTS assay to identify small molecule agonists of the vitamin D receptor (VDR) signaling pathway (AID 743222; calls by dose curve)
Sequence of Vitamin D3 receptor (Homo sapiens) (P11473 whole entry, looked up): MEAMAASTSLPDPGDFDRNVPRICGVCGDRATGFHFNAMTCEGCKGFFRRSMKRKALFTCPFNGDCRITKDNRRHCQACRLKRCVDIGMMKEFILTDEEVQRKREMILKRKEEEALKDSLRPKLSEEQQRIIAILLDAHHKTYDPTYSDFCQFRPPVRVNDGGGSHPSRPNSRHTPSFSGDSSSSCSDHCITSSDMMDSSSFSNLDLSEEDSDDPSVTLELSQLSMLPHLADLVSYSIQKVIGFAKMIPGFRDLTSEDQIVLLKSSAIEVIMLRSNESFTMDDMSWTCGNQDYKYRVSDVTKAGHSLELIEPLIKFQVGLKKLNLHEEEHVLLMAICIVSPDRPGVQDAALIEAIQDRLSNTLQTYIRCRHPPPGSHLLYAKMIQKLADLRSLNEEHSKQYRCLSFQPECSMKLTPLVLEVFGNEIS
In short: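 Tox21 cell reporter format: VDR-bla line, 16 h compound exposure in 5% CO2 at 37C, then fluorescence intensity after 2 h with LiveBLAzer B/G FRET substrate.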

[18] = biological target: Vitamin D3 receptor (Homo sapiens) (UniProt P11473); assay: qHTS assay to identify small molecule antagonists of the vitamin D receptor (VDR) signaling pathway (AID 743223; active = well fitted inhibition curve with a large enough effect in the signal ratio in the repeat runs, not every such curve was filed as active; the % refers to the signal ratio)
In short: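 Inhibition of agonist-driven VDR signalling is scored in VDR-bla cells: 3 nM final 1alpha,25-dihydroxyvitamin D3 plus compound, 16 h at 37C, then beta-lactamase detection by FRET substrate fluorescence after 2 h.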

[19] = biological target: Bile acid receptor (Homo sapiens) (UniProt Q96RI1); assay: qHTS assay to identify small molecule agonists of the farnesoid-X-receptor (FXR) signaling pathway (AID 743220; active = well fitted activation curve with a large enough effect in the signal ratio in the repeat runs, not every such curve was filed as active; the % refers to the signal ratio)
Sequence of Bile acid receptor (Homo sapiens) (Q96RI1 whole entry, looked up): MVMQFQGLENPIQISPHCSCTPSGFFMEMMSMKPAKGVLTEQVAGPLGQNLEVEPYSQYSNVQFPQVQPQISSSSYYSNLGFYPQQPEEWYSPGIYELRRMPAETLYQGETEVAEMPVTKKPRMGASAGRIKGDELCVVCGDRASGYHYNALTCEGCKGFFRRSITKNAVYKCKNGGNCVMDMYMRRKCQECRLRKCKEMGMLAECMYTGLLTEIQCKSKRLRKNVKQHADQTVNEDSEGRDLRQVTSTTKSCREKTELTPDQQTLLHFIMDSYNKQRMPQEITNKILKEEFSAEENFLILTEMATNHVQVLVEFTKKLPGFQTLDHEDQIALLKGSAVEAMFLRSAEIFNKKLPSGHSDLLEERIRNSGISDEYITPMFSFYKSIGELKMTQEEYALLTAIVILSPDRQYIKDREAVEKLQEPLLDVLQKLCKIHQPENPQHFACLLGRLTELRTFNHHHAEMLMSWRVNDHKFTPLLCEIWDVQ
In short: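 FXR-UAS-bla HEK 293T cells carrying a UAS-driven beta-lactamase reporter were plated for 5 h at 37C/5% CO2, then exposed to DMSO-dissolved Tox21 10K compounds for 16 h at 37C. A LiveBLAzer B/G FRET substrate was loaded for 2 h at room temperature before fluorescence reading.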

Measured: Potency

COC(C)(C)CCCC(C)C/C=C/C(C)=C/C(=O)OC(C)C (stereo not given)
not listed: [15] | [16] | [17] | [18] | [19]
inactive: all other assays above

Cc1ccc(O)c(C)c1
not listed: [17] | [18] | [19]
inactive: all other assays above

O=S(=O)(O)OOS(=O)(=O)O
not listed: [1] | [19]
inactive: all other assays above

Nc1ccc([As](=O)(O)O)cc1
not listed: [18] | [19]
inactive: all other assays above

ClC(Cl)c1ccccc1
not listed: [1] | [16] | [19]
inactive: all other assays above

C[C@H]1C(=O)O[C@@H]2CCN3CC=C(COC(=O)[C@](C)(O)[C@]1(C)O)[C@H]23
not listed: [16]
inactive: all other assays above

OCCCCO
not listed: [15] | [16]
inactive: all other assays above

CN(C)C(=O)Cl
not listed: [16] | [19]
inactive: all other assays above

CNC(=O)O/N=C(\SC)C(=O)N(C)C
not listed: [1] | [16] | [19]
inactive: all other assays above

CNC(=O)O/N=C/C(C)(C)S(C)=O (stereo not given)
not listed: [16]
inactive: all other assays above

COP(=S)(OC)Oc1ccc(SC)c(C)c1
not listed: [16] | [19]
inactive: all other assays above

CC(=O)/C=C/c1ccccc1
not listed: [19]
inactive: all other assays above

NNc1ccccc1
not listed: [1] | [15] | [16] | [17] | [18] | [19]
inactive: all other assays above

C/C=C/c1ccc2c(c1)OCO2
not listed: [1] | [15] | [16] | [19]
inactive: all other assays above

CCCOC(=O)c1ccccc1C(=O)OCCC
not listed: [1] | [16] | [17] | [18]
inactive: all other assays above

O=C(O)Cc1ccccc1
not listed: [15] | [16]
inactive: all other assays above

CC(C)(C)C(=O)CCl
not listed: [1] | [16] | [19]
inactive: all other assays above

CN(C)C(=O)Nc1cccc(C(F)(F)F)c1
not listed: [19]
inactive: all other assays above
